Measurements published in PubChem BioAssay (Tox21).
Records with an inconclusive call do not appear. Activity calls are given as the source filed them. Unless noted, calls come from the whole dose curve; as a rule, active = well fitted curve in the direction sought with a large enough effect in the repeat runs; inconclusive = weak or mixed curves; inactive = no such curve, though single readings can be large; an effect the other way counts as inactive or inconclusive.

What was measured:
[1] = qHTS assay to identify aromatase inhibitors - cell viability counter screen (AID 743084);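 note: cells stimulated with testosterone during compound exposure; nearly all actives have a fitted effect of over 55% in size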; note: potency is the fitted concentration of half-maximal effect
[2] = biological target: Aryl hydrocarbon receptor (Homo sapiens) (UniProt P35869); experiment: qHTS assay to identify small molecule that activate the aryl hydrocarbon receptor (AhR) signaling pathway (AID 743085); note: nearly all actives have a fitted effect of over 15% in size; note: potency is the fitted concentration of half-maximal effect;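 for activation: HG2L7.5c1 human HepG2 liver cells with stably integrated DRE-driven firefly reporter; series mostly up to about 70 µM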
Outline: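 Steps: seed HepG2-AhR-luc cells; allow 5 h at 37C; pin-transfer test compound or vehicle; incubate 24 h at 37C; add viability dye (30 min, 37C) and read fluorescence; add luciferase substrate (30 min, RT) and read luminescence.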

[3] = biological target: Peroxisome proliferator-activated receptor gamma (Homo sapiens) (UniProt P37231); experiment: qHTS assay to identify small molecule agonists of the peroxisome proliferator-activated receptor gamma (PPARg) signaling pathway (AID 743094; active = well fitted activation curve with a large enough effect in the signal ratio in the repeat runs, not every such curve was filed as active; the % refers to the signal ratio)
Outline: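 Stably transfected HEK293H cells (GeneBLAzer PPARg UAS-bla) were incubated with test substances for 17 h at 37C after a 5 h pre-incubation; beta-lactamase activity was then detected by FRET substrate fluorescence.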

[4] = qHTS assay for small molecule activators of the heat shock response signaling pathway - cell viability counter screen (AID 743209); note: nearly all actives have a fitted effect of over 50% in size
Outline: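 Quantitative HTS format, Tox21 10K library. HeLa cells carrying an HSE-driven beta-lactamase reporter were treated 5 h at 37 C, then assessed for viability by CellTiter-Glo luminescence.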

[5] = qHTS assay to identify small molecule that activate the aryl hydrocarbon receptor (AhR) signaling pathway - cell viability counter screen (AID 743086); note: nearly all actives have a fitted effect of over 45% in size; note: potency is the fitted concentration of half-maximal effect;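 for viability change, negative = cytotoxic: HepG2 liver cells carrying the AhR DRE luciferase reporter; series mostly up to about 70 µM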
Outline: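 HepG2-AhR-luc (HG2L7.5c1) cells, 4000/well, treated 24 h at 37 C with compound; viability measured as CellTiter-Fluor fluorescence after 30 min in the same wells as the luciferase read.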

[6] = biological target: Peroxisome proliferator-activated receptor gamma (Homo sapiens) (UniProt P37231); experiment: qHTS assay to identify small molecule antagonists of the peroxisome proliferator-activated receptor gamma (PPARg) signaling pathway (AID 743191; calls by dose curve; note: series mostly up to about 63 µM; nearly all actives have a fitted effect of over 30% in size)
Outline: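 GeneBLAzer PPARg UAS-bla HEK293H cells, 5 h post-plating, exposed to compounds 17 h at 37C. LiveBLAzer B/G FRET substrate added for 1 h at room temperature; beta-lactamase reporter read by fluorescence intensity.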

[7] = qHTS assay to identify small molecule antagonists of the peroxisome proliferator-activated receptor gamma (PPARg) signaling pathway - cell viability counter screen (AID 743194); note: nearly all actives have a fitted effect of over 55% in size
Outline: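 Cytotoxicity counter screen in PPARg-bla HEK293H cells, same wells as reporter assay. Compounds plus 50 nM rosiglitazone (final) for 17 h at 37 C, then viability read by CellTiter-Glo luminescence.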

[8] = qHTS assay for small molecule agonists of the antioxidant response element (ARE) signaling pathway (AID 743202; active = well fitted activation curve with a large enough effect in the signal ratio in the repeat runs, not every such curve was filed as active; the % refers to the signal ratio; note: potency is the fitted concentration of half-maximal effect)
Outline: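 Agonist mode reporter screen: HepG2 cells with ARE-controlled beta-lactamase are incubated with test compounds for 16 h at 37 C, and beta-lactamase activity is measured as fluorescence of cleaved B/G FRET substrate.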

[9] = qHTS assay for small molecule agonists of the antioxidant response element (ARE) signaling pathway - cell viability counter screen (AID 743203; calls by dose curve; note: nearly all actives have a fitted effect of over 55% in size)
Outline: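 Cells (ARE-bla HepG2, 2,000/well) receive DMSO-dissolved compounds after a 5 hrs rest. Plates incubate 16 hrs at 37C/5% CO2. CellTiter-Glo luminescence is then recorded after 30 min at room temperature.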

[10] = qHTS assay for small molecule activators of the heat shock response signaling pathway (AID 743210; active = well fitted activation curve with a large enough effect in the signal ratio in the repeat runs, with a control signal flat, not every such curve was filed as active; the % refers to the signal ratio;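 note: HeLa cells with beta-lactamase reporter driven by heat shock elements; series mostly up to about 63 µM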)
Outline: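 Quantitative high-throughput format using an engineered HeLa line in which heat shock response elements drive beta-lactamase; after 5 h with compound, cells received a B/G FRET substrate and fluorescence was read.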
% is set by controls: 0 for no effect and ±100 for the full control effect.

Chain of Aryl hydrocarbon receptor (Homo sapiens) (P35869 whole entry, looked up): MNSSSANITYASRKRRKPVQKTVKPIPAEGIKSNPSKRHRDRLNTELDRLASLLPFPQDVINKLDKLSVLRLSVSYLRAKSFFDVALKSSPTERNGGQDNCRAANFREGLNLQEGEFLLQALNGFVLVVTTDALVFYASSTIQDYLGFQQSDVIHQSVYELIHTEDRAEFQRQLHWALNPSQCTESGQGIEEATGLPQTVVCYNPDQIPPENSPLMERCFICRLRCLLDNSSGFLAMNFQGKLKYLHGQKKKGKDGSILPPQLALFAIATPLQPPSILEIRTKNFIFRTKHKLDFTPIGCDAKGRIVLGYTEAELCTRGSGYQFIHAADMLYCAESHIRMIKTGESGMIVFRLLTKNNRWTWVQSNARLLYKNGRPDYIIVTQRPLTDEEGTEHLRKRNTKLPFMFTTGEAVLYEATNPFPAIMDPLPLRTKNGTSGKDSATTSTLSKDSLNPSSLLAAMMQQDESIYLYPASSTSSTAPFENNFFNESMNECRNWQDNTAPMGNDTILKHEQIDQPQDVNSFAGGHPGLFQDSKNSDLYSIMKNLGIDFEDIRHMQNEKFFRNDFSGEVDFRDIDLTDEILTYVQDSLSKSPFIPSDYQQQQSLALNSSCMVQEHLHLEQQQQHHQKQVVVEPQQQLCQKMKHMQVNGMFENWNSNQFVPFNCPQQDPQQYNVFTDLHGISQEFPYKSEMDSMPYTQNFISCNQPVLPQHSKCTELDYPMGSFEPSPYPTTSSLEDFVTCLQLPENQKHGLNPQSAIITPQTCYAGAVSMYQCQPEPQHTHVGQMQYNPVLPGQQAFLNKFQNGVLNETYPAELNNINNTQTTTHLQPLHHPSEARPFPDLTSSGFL
Chain of Peroxisome proliferator-activated receptor gamma (Homo sapiens) (P37231 whole entry, looked up): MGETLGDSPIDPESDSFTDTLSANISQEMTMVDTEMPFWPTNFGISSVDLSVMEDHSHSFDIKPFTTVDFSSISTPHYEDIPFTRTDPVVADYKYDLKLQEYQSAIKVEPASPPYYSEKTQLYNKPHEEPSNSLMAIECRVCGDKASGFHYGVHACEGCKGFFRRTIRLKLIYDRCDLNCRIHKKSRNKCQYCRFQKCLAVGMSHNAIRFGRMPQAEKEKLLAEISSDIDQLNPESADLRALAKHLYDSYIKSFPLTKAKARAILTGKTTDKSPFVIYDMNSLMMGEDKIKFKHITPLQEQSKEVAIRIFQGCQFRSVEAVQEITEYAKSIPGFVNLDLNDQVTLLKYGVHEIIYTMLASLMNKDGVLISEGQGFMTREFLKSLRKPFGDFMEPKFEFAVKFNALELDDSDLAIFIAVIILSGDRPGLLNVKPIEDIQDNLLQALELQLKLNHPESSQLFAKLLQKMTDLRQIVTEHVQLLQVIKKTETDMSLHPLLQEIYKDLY

Nc1cccc2c(N)cccc12
active: Potency [2] 19.3 µM
inactive: Potency [1] | outcome [3] | Potency [4]

O=S(=O)(O)CO
inactive: Potency [1] | Potency [5] | outcome [3] | Potency [6] | Potency [7] | Potency [8] | Potency [9] | Potency [10]

CCN(CC)CCNC(=O)c1cc(Cl)c(N)cc1OC
inactive: Potency [1] | Potency [2] | Potency [5] | Potency [7] | Potency [8] | Potency [9] | Potency [4] | Potency [10]

BrC(Br)C(Br)Br
inactive: Potency [1] | Potency [5] | outcome [3] | Potency [7] | Potency [8] | Potency [9]

COc1ccc(C)cc1
inactive: Potency [1] | Potency [5] | outcome [3] | Potency [6] | Potency [7] | Potency [8] | Potency [9] | Potency [4]

O=C(O)CO
inactive: Potency [1] | Potency [5] | outcome [3] | Potency [6] | Potency [7] | Potency [9] | Potency [4] | Potency [10]

CCCc1nc2c(C)cc(-c3nc4ccccc4n3C)cc2n1Cc1ccc(-c2ccccc2C(=O)O)cc1
active: Potency [8] 26.6 µM
inactive: Potency [1] | Potency [2] | Potency [5] | Potency [7] | Potency [4] | Potency [10]

CCC(Cl)CC(Cl)C(Cl)C(Cl)C(Cl)C(C)Cl (stereo unspecified)
inactive: Potency [1] | Potency [5] | outcome [3] | activity change, negative = cytotoxicity [7] -22.8% [at 13.2 µM] | activation [8] 7.21% [at 18.1 µM] | viability change, negative = cytotoxic [9] -17% [at 18.1 µM] | activity change, negative = cytotoxicity [4] 2.25% [at 13.2 µM]

COC(OC)OC
inactive: Potency [1] | Potency [2] | Potency [5] | Potency [7] | Potency [8] | Potency [4] | Potency [10]

CCCCCCCCCCCCCC(=O)OCC(O)CO (stereo unspecified)
inactive: Potency [1] | Potency [2] | Potency [5] | Potency [7] | Potency [8] | Potency [4] | Potency [10]

CCOCCC(=O)OCC
inactive: Potency [1] | Potency [5] | outcome [3] | Potency [7] | Potency [8] | Potency [9] | Potency [4]

CC(C)(C)C(O)/C=C/c1ccc2c(c1)OCO2 (stereo unspecified)
inactive: Potency [1] | Potency [5] | outcome [3] | Potency [6] | Potency [7] | Potency [9] | Potency [4] | Potency [10]

CC(=O)OCC(C)C
inactive: Potency [1] | Potency [5] | outcome [3] | Potency [6] | Potency [7] | Potency [8] | Potency [4] | Potency [10]

Cc1ccc(NC(=O)N(C)C)cc1NC(=O)N(C)C
inactive: Potency [1] | Potency [5] | outcome [3] | Potency [6] | Potency [7] | Potency [8] | Potency [9] | Potency [4]

Nc1ccc(S(=O)(=O)NCc2ccccc2)cc1
inactive: Potency [1] | Potency [5] | outcome [3] | Potency [6] | Potency [7] | Potency [8] | Potency [4] | Potency [10]

CCOC(=O)C(C)O (stereo unspecified)
inactive: Potency [1] | Potency [2] | Potency [5] | Potency [7] | Potency [8] | Potency [9] | Potency [4] | Potency [10]

CC(C)(O)c1coc(S(=O)(=O)NC(=O)Nc2c3c(cc4c2CCC4)CCC3)c1
inactive: Potency [1] | Potency [5] | outcome [3] | Potency [6] | Potency [7] | Potency [8] | Potency [9] | Potency [4] | Potency [10]

Nc1nc(-c2ccc([N+](=O)[O-])cc2)cs1
inactive: Potency [1] | Potency [5] | outcome [3] | Potency [6] | Potency [7] | Potency [4] | Potency [10]

C/C(C=O)=C\c1ccccc1
inactive: Potency [1] | Potency [5] | outcome [3] | Potency [6] | Potency [7] | Potency [9] | Potency [4] | Potency [10]

COc1ccc(C(=O)NCc2ccc(OCCN(C)C)cc2)cc1OC
inactive: Potency [1] | Potency [5] | outcome [3] | Potency [6] | Potency [7] | Potency [8] | Potency [4] | Potency [10]

CC1C(C)(C)C2=C(C(=O)CCC2)C1(C)C (stereo unspecified)
inactive: Potency [1] | Potency [5] | outcome [3] | Potency [6] | Potency [7] | Potency [9] | Potency [4]

COc1ccc(N)c([N+](=O)[O-])c1
inactive: Potency [1] | Potency [2] | outcome [3] | Potency [7] | Potency [8] | Potency [4]

Cc1cn([C@H]2C[C@H](F)[C@@H](CO)O2)c(=O)[nH]c1=O
inactive: Potency [1] | Potency [5] | outcome [3] | Potency [6] | Potency [7] | Potency [8] | Potency [4]

CC(=O)OCCC1CCCCC1
inactive: Potency [1] | Potency [5] | outcome [3] | Potency [6] | Potency [7] | Potency [8] | Potency [9] | Potency [4]

O=C1c2ccccc2C(=O)c2c(O)ccc(O)c21
inactive: Potency [4] | Potency [10]
active: Potency [1] 38.6 µM | Potency [2] 7.7 µM | Potency [8] 2.73 µM

Nc1ccn([C@H]2CS[C@@H](CO)O2)c(=O)n1
inactive: Potency [1] | Potency [2] | Potency [5] | Potency [9] | Potency [4]

CC(=O)OCCC(C)CC(C)(C)C (stereo unspecified)
inactive: Potency [1] | Potency [5] | outcome [3] | Potency [6] | Potency [7] | Potency [8] | Potency [4] | Potency [10]

O=C(c1ccccc1)c1ccc(O)cc1
inactive: Potency [1] | Potency [5] | outcome [3] | Potency [6] | Potency [7] | Potency [9] | Potency [4] | Potency [10]

CCN(CC)CCOC(=O)C(c1ccccc1)c1ccccc1
inactive: Potency [1] | Potency [5] | outcome [3] | Potency [6] | Potency [7] | Potency [8] | Potency [9] | Potency [4]

Nc1c(Cl)cc(Cl)cc1[N+](=O)[O-]
inactive: Potency [1] | Potency [2] | Potency [5] | Potency [7] | Potency [9] | Potency [4]

CNc1c2c(nn1C)CCCC2
inactive: Potency [1] | Potency [5] | outcome [3] | Potency [6] | Potency [7] | Potency [8] | Potency [4] | Potency [10]

CCOC(=O)c1c(N)sc2c1CCN(Cc1ccccc1)C2
inactive: Potency [1] | Potency [5] | outcome [3] | Potency [6] | Potency [7] | Potency [9] | Potency [4] | Potency [10]

O=NN(CCCl)C(=O)NCCCl
inactive: Potency [1] | Potency [5] | outcome [3] | Potency [6] | Potency [4] | Potency [10]

CN1CCCN(C(c2ccccc2)c2ccc(Cl)cc2)CC1 (stereo unspecified)
active: Potency [1] 21.1 µM
inactive: Potency [2] | Potency [4] | Potency [10]

C1=CCC2CC=CC2C1 (stereo unspecified)
inactive: Potency [1] | Potency [5] | outcome [3] | Potency [7] | Potency [9] | Potency [4]

CCCCCc1ccco1
inactive: Potency [1] | Potency [5] | Potency [7]

CCCCCCC(O)CCOC(C)=O (stereo unspecified)
inactive: Potency [1] | Potency [5] | outcome [3] | Potency [7] | Potency [8] | Potency [9] | Potency [4] | Potency [10]

CCC1CCC(CCC(=O)O)C1 (stereo unspecified)
inactive: Potency [1] | Potency [5] | Potency [7] | Potency [9] | Potency [4]

O=C(O)CCC(=O)c1ccc(-c2ccccc2)cc1
inactive: Potency [1] | Potency [5] | outcome [3] | Potency [7] | Potency [8] | Potency [9] | Potency [10]

Cc1ccc(N(CCO)CCO)cc1
inactive: Potency [1] | Potency [5] | outcome [3] | Potency [7] | Potency [9] | Potency [4] | Potency [10]

Cc1c(C2(c3cc(Br)c(O)c(Br)c3C)OS(=O)(=O)c3ccccc32)cc(Br)c(O)c1Br
active: Potency [1] 18.8 µM | Potency [5] 10.5 µM
inactive: outcome [3] | Potency [7] | Potency [4] | Potency [10]

O=C(Nc1ccc(C(=O)O)c(O)c1)c1ccccc1
inactive: Potency [1] | Potency [5] | outcome [3] | Potency [7] | Potency [8] | Potency [9] | Potency [4] | Potency [10]

COC(CC(C)CCCC(C)(C)O)OC (stereo unspecified)
inactive: Potency [1] | Potency [5] | outcome [3] | Potency [7] | Potency [8] | Potency [4] | Potency [10]

O=[N+]([O-])c1ccc2ncccc2c1
inactive: Potency [1] | Potency [5] | outcome [3] | Potency [7] | Potency [8] | Potency [9] | Potency [4] | Potency [10]

O=C1NC(=O)c2cccc3cccc1c23
inactive: Potency [1] | Potency [5] | outcome [3] | Potency [7] | Potency [9] | Potency [4] | Potency [10]

O=C1OC(=O)c2c(Br)c(Br)c(Br)c(Br)c21
inactive: Potency [1] | Potency [5] | outcome [3] | Potency [7] | Potency [9] | Potency [4] | Potency [10]

C[C@H](CS)C(=O)N1CCC[C@H]1C(=O)O
inactive: Potency [1] | Potency [5] | Potency [7] | Potency [8] | Potency [9] | Potency [4] | Potency [10]

CC(C)(O)CCc1ccccc1
inactive: Potency [1] | Potency [5] | outcome [3] | Potency [7] | Potency [8] | Potency [9] | Potency [4]

CCCCCCCCCCCC(=O)OCC(O)CO (stereo unspecified)
inactive: Potency [1] | Potency [5] | Potency [7] | Potency [8] | Potency [9]
